Inhibition data for 40 molecules are collected here from ChEMBL document CHEMBL3433997, “St. Jude Leishmania screening dataset” (2016).

The target in one assay is Solute carrier family 2, facilitated glucose transporter member 1 (Homo sapiens) (UniProt P11166). The assay can be described thus: ST_JUDE_LEISH: Cytotoxicity at 2uM final concentration against transgenic Leishmania Mexicana promastigotes LmGLUT1 that are glucose transport deficient and complemented with the human glucose transporter GLUT1. Activity is measured by DNA content using SYBR green in vitro. The format is functional.
Sequence of Solute carrier family 2, facilitated glucose transporter member 1 (Homo sapiens) (P11166 whole entry): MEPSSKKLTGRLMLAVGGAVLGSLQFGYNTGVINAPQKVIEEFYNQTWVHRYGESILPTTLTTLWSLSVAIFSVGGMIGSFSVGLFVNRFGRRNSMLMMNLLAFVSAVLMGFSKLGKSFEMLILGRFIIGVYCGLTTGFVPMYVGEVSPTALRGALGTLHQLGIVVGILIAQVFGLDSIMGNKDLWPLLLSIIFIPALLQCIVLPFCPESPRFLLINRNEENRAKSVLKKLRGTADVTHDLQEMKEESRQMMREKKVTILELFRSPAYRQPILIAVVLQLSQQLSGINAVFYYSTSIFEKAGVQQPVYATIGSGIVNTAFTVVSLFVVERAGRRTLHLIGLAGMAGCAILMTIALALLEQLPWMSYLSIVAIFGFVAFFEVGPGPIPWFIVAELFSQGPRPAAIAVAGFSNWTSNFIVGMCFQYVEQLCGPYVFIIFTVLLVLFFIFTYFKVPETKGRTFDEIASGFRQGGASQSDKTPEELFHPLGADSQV
Usually inhibition stands for the relative decrease from the control value, in per cent. As for `OCCN1CCN(C2Cc3ccc(F)cc3Sc3ccc(Cl)cc32)CC1` (stereo not given), the inhibition is 0.59%.

In the case of `CC(C)(CN)c1nc(-c2ccc(Br)c(O)c2)c(-c2ccncc2)[nH]1`, the inhibition amounted to 1.39%.

Consider `CCOC(=O)c1sc(C(C)Nc2ccccc2)nc1-c1ccccc1` (stereo not given), for which the inhibition came out at 0.89%.

As to `O=[N+]([O-])c1ccc(/C=N/Nc2cc(-c3ccccc3)nc3ccccc23)o1`, the inhibition was found to be 9.16%.

As to `COc1cc(NC(=O)c2sc(-c3ccc(Cl)cc3)cc2NC(=O)c2ccncc2)ccc1OCCN1CCCC1`, the inhibition was determined as 7.57%.

Regarding `COc1cccc2sc(N3CCN(C(=O)c4ccc([N+](=O)[O-])o4)CC3)nc12`, the inhibition was 2.53%.

For the molecule `CN1CCN(Cc2ccc(-c3ccc4c(Nc5cc(O)c(Cl)cc5F)ccnc4c3)o2)CC1`, the inhibition is 7.47%.

As to `Cc1cc(N(C)C)nc(Nc2ccc(NC(=O)c3ccccc3F)cc2)n1`, the inhibition came out at 1.36%.

As to `Cc1c(Cc2ccc(C(C)C)cc2)cnc2nc(N)nc(N)c12`, the inhibition came out at 1.34%.

On to `COc1ccc2ncc(F)c(CCN3C4CCC3CC(NCc3ccc5c(c3)OCCO5)C4)c2n1` (stereo not given), for which the inhibition is 59.9%.

For `Cc1cc(OCC2CCCO2)c2cc(NC(=O)C(=O)Nc3ccc4nc(C)cc(OCC5CCCO5)c4c3)ccc2n1` (stereo not given), the inhibition is 3.87%.

Regarding `COc1c(C(=O)NC2CCN(Cc3ccccc3)C2)cnc2ccccc12` (stereo not given), the inhibition is 11.8%.

Take `O=C(c1ccc(-c2ccc(Cl)cc2)o1)N1CCc2cc3nccc(N4CCN5CCC[C@H]5C4)c3cc21`: the inhibition was -1.09%.

With `Nc1nc(N)c2cc(N(Cc3ccccc3)Cc3ccccc3)ccc2n1`, the inhibition is 16.1%.

Consider `Cc1nc(-c2nc(NCc3ccccn3)ncc2-c2ccsc2)sc1C`, for which the inhibition stood at 6.64%.

With `CCc1ccc(CN2CCCCC(NC(=O)c3cc(-c4ccccc4F)cs3)C2)cc1` (stereo not given), the inhibition is -2.71%.

On to `CC(C)c1ccc(OCC(O)CN(CCN2CCOCC2)C(=O)Nc2ccc(Br)cc2)cc1` (stereo not given), for which the inhibition is 7.44%.

On to `CCN1CCN(CCCNc2c3ccc(Cl)cc3nc3ccc(O)cc23)CC1`, for which the inhibition came to 0.03%.

Regarding `Fc1cc(Cl)ccc1Nc1ccnc2cc(-c3ccc(CN4CCSCC4)o3)ccc12`, the inhibition stood at 1.72%.

In the case of `COc1ccccc1CCNc1nc(C)cc(N[C@@H](CC(C)C)C(=O)NCCc2ccccc2)n1`, the inhibition was found to be 2.53%.

Consider `Cc1c(C)c2c(c(C)c1O)CC[C@@](C)(C(=O)N1CCC(CCN3CCC(c4c[nH]c5ccccc45)CC3)CC1)O2`, for which the inhibition was found to be 7.87%.

Consider `Nc1cc(-c2ccc3c(N)nccc3c2)ccc1Cl`, for which the inhibition stood at 4.64%.

Consider `Cc1cc(N(C)CCCN2CCCCC2)nc(Nc2ccc(Cl)cc2)n1`, for which the inhibition was 0.51%.

Turning to `CC(C)CCNC(=N)Nc1ccc(OCCCCCOc2ccc(NC(=N)NCCC(C)C)cc2)cc1`, the inhibition is 6.46%.

In the case of `Cc1ccc(Cn2nc(N3CCNCC3)ccc2=O)cc1NC(=O)Nc1ccc(-c2ccccc2)cc1`, the inhibition was 1.5%.

As to `COc1cccc(NC(=O)c2ccc(NCCCN3CCC(C)CC3)c([N+](=O)[O-])c2)c1`, the inhibition worked out at 76.1%.

Turning to `NC1=NC2(CCCC2)C(c2ccc(Cl)c(Cl)c2)C(N)=N1` (stereo not given), the inhibition is 2.63%.

As for `O=C(Nc1ccc(C(F)(F)F)cc1)c1cccc(S(=O)(=O)NC2CCN(Cc3ccccc3)C2)c1` (stereo not given), the inhibition was 4.37%.

In the case of `O=C(Nc1ccc(F)c(C(F)(F)F)c1)NC1CCN(CCCCCNC(=O)C2CC2c2ccc(Cl)c(Cl)c2)CC1` (stereo not given), the inhibition came out at 4.2%.

`CCC(C)NCc1c(O)ccc2c(CNC(C)CC)c(O)ccc12` (stereo not given): the inhibition turned out to be 2.24%.

Regarding `CC(C)CCn1c(Sc2ccc(C#N)c([N+](=O)[O-])c2)nnc1-c1ccc(N(C)C)cc1`, the inhibition worked out at 0.76%.

In the case of `CCc1cn2c3c(cc(C(=O)N[C@@H](Cc4cccc(Cl)c4)[C@H](O)CNC4CCOCC4)cc13)N(C)S(=O)(=O)CC2`, the inhibition was determined as 2.87%.

On to `CCCCN1CCN(CC(O)CNC(=O)Nc2ccc(Cl)cc2)CC1` (stereo not given), for which the inhibition was 2.88%.

`COc1cc(C(=O)NCc2nn(CCN3CCC(N4CCCC4)CC3)cc2-c2ccc(Cl)c(Cl)c2)cc(OC)c1OC`: the inhibition is -2.77%.

In the case of `COc1ccc(Nc2nc(N)c3cc(OC)c(OC)cc3n2)cc1OC`, the inhibition stood at 9.02%.

As for `CS(=O)(=O)CCNCc1nc(-c2ccc3c(Nc4ccc(Oc5ccccn5)cc4)ccnc3c2)cs1`, the inhibition was found to be 5.17%.

For the molecule `Cc1cccc2nc(-c3cccc(-c4cccc(NC(=O)Nc5ccc(Cl)c(Cl)c5)c4)c3)[nH]c12`, the inhibition is -0.37%.

`CCN(CC)CCCNCc1ccc(-c2ccc(C(F)(F)F)cc2)cc1`: the inhibition stood at 5.63%.

With `Cc1ccc(OCC2CCN(c3ncc(C(=O)NC4CC4)cc3Cl)CC2)cc1`, the inhibition was -0.74%.

Consider `CCOc1ccc2nc(C)cc(N/N=C/c3cccc([N+](=O)[O-])c3)c2c1`, for which the inhibition came to 0.39%.

In a further assay the target is Hexose transporter 1 (Plasmodium falciparum) (UniProt O97467). Kind of assay: ST_JUDE_LEISH: Cytotoxicity at 2uM final concentration against transgenic Leishmania Mexicana promastigotes LmPfHT that are glucose transport deficient and complemented with the Plasmodium falciparum hexose transporter. Activity is measured by DNA content using SYBR green in vitro. The format is functional.
On to `OCCN1CCN(C2Cc3ccc(F)cc3Sc3ccc(Cl)cc32)CC1` (stereo not given), for which the inhibition is -3.09%.

For `CC(C)(CN)c1nc(-c2ccc(Br)c(O)c2)c(-c2ccncc2)[nH]1`, the inhibition came out at 1.51%.

With `CCOC(=O)c1sc(C(C)Nc2ccccc2)nc1-c1ccccc1` (stereo not given), the inhibition was -0.3%.

Turning to `O=[N+]([O-])c1ccc(/C=N/Nc2cc(-c3ccccc3)nc3ccccc23)o1`, the inhibition came to 7.41%.

Regarding `COc1cc(NC(=O)c2sc(-c3ccc(Cl)cc3)cc2NC(=O)c2ccncc2)ccc1OCCN1CCCC1`, the inhibition came out at 3.54%.

For `COc1cccc2sc(N3CCN(C(=O)c4ccc([N+](=O)[O-])o4)CC3)nc12`, the inhibition worked out at 11.9%.

For `CN1CCN(Cc2ccc(-c3ccc4c(Nc5cc(O)c(Cl)cc5F)ccnc4c3)o2)CC1`, the inhibition amounted to 4.6%.

`Cc1cc(N(C)C)nc(Nc2ccc(NC(=O)c3ccccc3F)cc2)n1`: the inhibition was determined as 12.2%.

Regarding `Cc1c(Cc2ccc(C(C)C)cc2)cnc2nc(N)nc(N)c12`, the inhibition was found to be 0.5%.

On to `COc1ccc2ncc(F)c(CCN3C4CCC3CC(NCc3ccc5c(c3)OCCO5)C4)c2n1` (stereo not given), for which the inhibition amounted to 71.9%.

`Cc1cc(OCC2CCCO2)c2cc(NC(=O)C(=O)Nc3ccc4nc(C)cc(OCC5CCCO5)c4c3)ccc2n1` (stereo not given): the inhibition worked out at 3.62%.

On to `COc1c(C(=O)NC2CCN(Cc3ccccc3)C2)cnc2ccccc12` (stereo not given), for which the inhibition is 9.19%.

As for `O=C(c1ccc(-c2ccc(Cl)cc2)o1)N1CCc2cc3nccc(N4CCN5CCC[C@H]5C4)c3cc21`, the inhibition amounted to 0.64%.

On to `Nc1nc(N)c2cc(N(Cc3ccccc3)Cc3ccccc3)ccc2n1`, for which the inhibition came out at 17.2%.

Turning to `Cc1nc(-c2nc(NCc3ccccn3)ncc2-c2ccsc2)sc1C`, the inhibition amounted to 5.22%.

`CCc1ccc(CN2CCCCC(NC(=O)c3cc(-c4ccccc4F)cs3)C2)cc1` (stereo not given): the inhibition was -0.89%.

Take `CC(C)c1ccc(OCC(O)CN(CCN2CCOCC2)C(=O)Nc2ccc(Br)cc2)cc1` (stereo not given): the inhibition is 5.63%.

For the molecule `CCN1CCN(CCCNc2c3ccc(Cl)cc3nc3ccc(O)cc23)CC1`, the inhibition is 0.02%.

As for `Fc1cc(Cl)ccc1Nc1ccnc2cc(-c3ccc(CN4CCSCC4)o3)ccc12`, the inhibition turned out to be 3.56%.

Regarding `COc1ccccc1CCNc1nc(C)cc(N[C@@H](CC(C)C)C(=O)NCCc2ccccc2)n1`, the inhibition was 5.72%.

On to `Cc1c(C)c2c(c(C)c1O)CC[C@@](C)(C(=O)N1CCC(CCN3CCC(c4c[nH]c5ccccc45)CC3)CC1)O2`, for which the inhibition came to 7%.

For `Nc1cc(-c2ccc3c(N)nccc3c2)ccc1Cl`, the inhibition is 2.75%.

Regarding `Cc1cc(N(C)CCCN2CCCCC2)nc(Nc2ccc(Cl)cc2)n1`, the inhibition was determined as 2.38%.

For `CC(C)CCNC(=N)Nc1ccc(OCCCCCOc2ccc(NC(=N)NCCC(C)C)cc2)cc1`, the inhibition is 3.87%.

For the molecule `Cc1ccc(Cn2nc(N3CCNCC3)ccc2=O)cc1NC(=O)Nc1ccc(-c2ccccc2)cc1`, the inhibition was found to be 2.27%.

For the molecule `COc1cccc(NC(=O)c2ccc(NCCCN3CCC(C)CC3)c([N+](=O)[O-])c2)c1`, the inhibition was determined as 41.7%.

As for `NC1=NC2(CCCC2)C(c2ccc(Cl)c(Cl)c2)C(N)=N1` (stereo not given), the inhibition worked out at 3.21%.

For the molecule `O=C(Nc1ccc(C(F)(F)F)cc1)c1cccc(S(=O)(=O)NC2CCN(Cc3ccccc3)C2)c1` (stereo not given), the inhibition was determined as 3.64%.

`O=C(Nc1ccc(F)c(C(F)(F)F)c1)NC1CCN(CCCCCNC(=O)C2CC2c2ccc(Cl)c(Cl)c2)CC1` (stereo not given): the inhibition turned out to be 3.79%.

For the molecule `CCC(C)NCc1c(O)ccc2c(CNC(C)CC)c(O)ccc12` (stereo not given), the inhibition was found to be 3.63%.

As to `CC(C)CCn1c(Sc2ccc(C#N)c([N+](=O)[O-])c2)nnc1-c1ccc(N(C)C)cc1`, the inhibition was determined as 0.92%.

`CCc1cn2c3c(cc(C(=O)N[C@@H](Cc4cccc(Cl)c4)[C@H](O)CNC4CCOCC4)cc13)N(C)S(=O)(=O)CC2`: the inhibition was -0.33%.

`CCCCN1CCN(CC(O)CNC(=O)Nc2ccc(Cl)cc2)CC1` (stereo not given): the inhibition amounted to 3.59%.

On to `COc1cc(C(=O)NCc2nn(CCN3CCC(N4CCCC4)CC3)cc2-c2ccc(Cl)c(Cl)c2)cc(OC)c1OC`, for which the inhibition was 3.08%.

Turning to `COc1ccc(Nc2nc(N)c3cc(OC)c(OC)cc3n2)cc1OC`, the inhibition came out at 7.54%.

In the case of `CS(=O)(=O)CCNCc1nc(-c2ccc3c(Nc4ccc(Oc5ccccn5)cc4)ccnc3c2)cs1`, the inhibition came to 4.96%.

As to `Cc1cccc2nc(-c3cccc(-c4cccc(NC(=O)Nc5ccc(Cl)c(Cl)c5)c4)c3)[nH]c12`, the inhibition was -0.17%.

Consider `CCN(CC)CCCNCc1ccc(-c2ccc(C(F)(F)F)cc2)cc1`, for which the inhibition came to 2.78%.

For the molecule `Cc1ccc(OCC2CCN(c3ncc(C(=O)NC4CC4)cc3Cl)CC2)cc1`, the inhibition was -2.55%.

With `CCOc1ccc2nc(C)cc(N/N=C/c3cccc([N+](=O)[O-])c3)c2c1`, the inhibition was 0.05%.
